The sample as a whole holds a higher share of hits than the screen did.
CBX7 AlphaScr: blocks human CBX7 binding to H3K27me3 peptide; normalised signal (fraction of DMSO) (test concentration not listed); actives 1.1% (n = 66,000); AlphaScreen His6-CBX7 / biotin-H3K27me3 peptide binding; active compounds read low; O95931; AID 1224903; in the data active means normalised signal below about 0.5
Target sequence (O95931 whole entry, looked up): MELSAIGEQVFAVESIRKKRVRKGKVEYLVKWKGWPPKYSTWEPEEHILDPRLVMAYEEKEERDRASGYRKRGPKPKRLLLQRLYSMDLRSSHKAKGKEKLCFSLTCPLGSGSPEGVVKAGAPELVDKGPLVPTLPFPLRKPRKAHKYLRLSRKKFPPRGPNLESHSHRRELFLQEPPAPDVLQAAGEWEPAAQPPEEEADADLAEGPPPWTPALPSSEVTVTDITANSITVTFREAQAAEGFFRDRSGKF
Each line names hits and unclear results; the compound was inactive in the other large screens; ! = a repeat was not active.

CCN(CC)CC(O)Cn1c2c(c3cc(Cl)ccc31)CCCC2=O (stereo unspecified)	none
O=C(CNC1CCCCC1)Nc1c2c(nc3c1CCC3)CCC2	none
Cc1ccc(C2CC(c3ccc(Br)cc3)n3ncnc3N2)cc1C (stereo unspecified)	none
O=C(Cn1c(-c2cscn2)nc2ccccc21)Nc1ccc(Oc2ccc(F)cc2)cc1	none
CCc1cccc(C)c1NC(=O)CCCN1C(=O)c2cccnc2C1=O	none
COc1ccc(NC(=O)c2c(NCc3cccnc3)sc3c2CCC(C)C3)c(OC)c1 (stereo unspecified)	CBX7 AlphaScr 0.46
COc1ccc(OC)c(NC(=O)c2c(NCc3cccnc3)sc3c2CCCC3)c1	none
Cc1cccc(OCCn2c(C3CC(=O)N(c4cc(C)cc(C)c4)C3)nc3ccccc32)c1 (stereo unspecified)	none
Cc1noc(C)c1S(=O)(=O)N1CCCC(C(=O)Nc2ccc(F)cc2F)C1 (stereo unspecified)	none
Cc1ccc(-n2nc3c(c2NC(=O)c2cccc(C(F)(F)F)c2)CSC3)cc1	none
CCc1cc(-c2[nH]ncc2-c2ccc3c(c2)OCCO3)c(O)cc1O	none
Cc1ccc(-n2cc(-c3ccc4c(c3)OCO4)nc2SCC(=O)Nc2ccccc2)cc1	none
O=C(CN1C(=O)c2ccccc2C1=O)Nc1nc(-c2ccc3c(c2)OCO3)cs1	none
O=C1CC2CS(=O)(=O)CC2N1Cc1cccnc1 (stereo unspecified)	none
CCOC(=O)c1[nH]cnc1C(=O)Nc1ccccc1	none
COc1ccc(CNc2ccc(-c3nc4cc(C)ccc4s3)cc2)cc1OC	none
COc1ccc(Nc2nc(-c3sc(N)nc3C)cs2)cc1	CBX7 AlphaScr 0.31
Cc1ccc2nc(-c3c[nH]c4ccccc34)c(Nc3ccc(F)cc3)n2c1	none
CCc1cc(-c2[nH]ncc2-c2ccc3c(c2)OCCO3)c(O)cc1OC	CBX7 AlphaScr 0.38
Fc1ccc(Nc2nc(-c3ccc(Cl)cc3)cs2)cc1	none
Brc1ccc(NCc2nc3ccccc3n2CCOc2ccccc2)cc1	none
COCc1cc(=O)n2[nH]cnc2n1	none
CCN(c1ccc(F)cc1)S(=O)(=O)c1ccc2[nH]cc(C(=O)NC(C)(C)C)c(=O)c2c1	none
COc1ccc(-c2cn(-c3ccc(Cl)cc3)c(SCC(=O)Nc3ccc(F)cc3)n2)cc1OC	CBX7 AlphaScr 0.45
CCc1ccc(NC(=O)N(CCN2CCOCC2)Cc2ccc3c(c2)CCCN3CC)cc1	none
Cc1ccc2nc(-c3cccnc3)c(Nc3ccc4c(c3)OCCO4)n2c1	none
O=C(COc1ccc(Br)cc1)Nc1ccc2oc(-c3ccncc3)nc2c1	none
COc1ccc(-c2csc(NC(=O)c3ccc(Oc4ccccc4)cc3)n2)c(OC)c1	none
Cc1nc(N)sc1-c1csc(Nc2ncccn2)n1	none
CCN(CC)S(=O)(=O)c1ccc(C(=O)Nc2nnc(C)o2)cc1	CBX7 AlphaScr 0.084
COCCNC(=O)CSc1nc(-c2ccc(OC)cc2)[nH]c1-c1ccc(OC)cc1	none
CCOc1ccc(NC(=O)C(NS(=O)(=O)c2ccc3c(c2)CCC(=O)N3)c2ccccc2)cc1 (stereo unspecified)	none
CC1CCN(c2nc3ccc(C(=O)NCCc4ccc(Cl)cc4)cc3s2)CC1	none
Cc1nc2cc(-c3ccc(Cl)cc3)nn2c(C)c1CCC(=O)N1CCOCC1	none
COc1ccc(-c2cc3ccccc3n2CC(O)CN2CCCCCC2)cc1 (stereo unspecified)	none
Cc1n[nH]c(C)c1CCCCCCOc1ccc(F)cc1	none
Cc1ccc(NS(=O)(=O)c2ccc3c(c2)CCN3C(=O)C2CCC2)cc1C	none
CCCCn1c(CCCNC(=O)c2ccc(F)cc2)nc2ccccc21	none
COc1ccc2nc(NC(=O)c3cn(CC(C)C)c(=O)c4cc(OC)c(OC)cc34)sc2c1	none
Cc1c(C(=O)NCc2ccccn2)oc2ccc(S(=O)(=O)N3CCCCC3)cc12	none
Cc1ccc(Cn2cc(C(=O)c3ccccc3)c(=O)c3cc(C)ccc32)cc1	CBX7 AlphaScr 0.44
O=C(NC1CC1)c1ccc2c(c1)N(Cc1ccccc1)C(=O)c1ccccc1S2(=O)=O	none
COC(=O)c1c[nH]n2c(NC3CCCCCC3)c(-c3ccc(F)cc3)nc12	CBX7 AlphaScr 0.45
Cc1ccc(-c2nn(CCC(=O)Nc3ccc(Br)cc3)c(=O)c3ccccc23)cc1	none
O=C(NCc1ccccc1Cl)c1ccc2c(c1)N(Cc1ccc(Cl)cc1)C(=O)CS2	none
CCOC(=O)N1CCN(c2ccc3nncn3n2)CC1	none
Clc1ccc(OCCCn2c(COc3ccccc3)nc3ccccc32)cc1	none
O=C(NCc1ccc(F)cc1)c1ccc2c(c1)N(Cc1ccc(F)cc1)C(=O)c1ccccc1S2=O (stereo unspecified)	none
CCCCCOc1ccc(NC(=O)c2cccc(C(=O)OC)n2)cc1	none
O=C1c2ccccc2C(Nc2cccnc2)N1c1cccnc1 (stereo unspecified)	CBX7 AlphaScr 0.0687
O=C(CCc1nc(-c2ccccc2F)no1)NCC1CCCO1 (stereo unspecified)	none
CCCCN1CCCc2cc(CN(CCCN3CCOCC3)C(=O)Nc3ccc(CC)cc3)ccc21	CBX7 AlphaScr 0.23
Clc1ccc(-c2csc(Nc3ccc4ccccc4c3)n2)cc1Cl	none
O=C(CSc1nnc(CNC(=O)c2c(F)cccc2Cl)o1)Nc1ccccc1	none
CCCc1cc(-c2onc(C)c2-c2ccc3c(c2)OCCCO3)c(O)cc1OC	none
CCC(C)NC(=O)C1(C)CCC(=O)N1Cc1ccc2c(c1)OCO2 (stereo unspecified)	none
Cc1ccn2c(NC3CCCC3)c(-c3ccccn3)nc2c1	CBX7 AlphaScr 0.43
O=S(=O)(c1ccc(-c2csc(Nc3ccc4c(c3)OCO4)n2)cc1)N1CCCCC1	none
CCOC(=O)c1[nH]cnc1C(=O)Nc1ccc(OC)cc1	CBX7 AlphaScr 0.066
Cc1ccc(-c2ccc(=O)n(CC(=O)N3CCC(C)CC3)n2)cc1	none
O=C(Nc1ccc(-c2noc(-c3ccccc3Br)n2)cc1)c1cccnc1	none
COc1ccc(-c2csc(NC(=O)c3ccccc3)n2)cc1	none
COc1ccc(-n2cnc3cc(NS(=O)(=O)c4ccccc4)ccc32)cc1	none
COc1cc(OC)cc(C(=O)Nc2nc(-c3ccccn3)cs2)c1	CBX7 AlphaScr 0
CCOC(=O)N1CCC(Nc2c(N3CCCCC3)c(=O)c2=O)CC1	none
NS(=O)(=O)c1ccc(CCNC(=O)CCn2c(=O)[nH]c3ccsc3c2=O)cc1	none
CCn1c(-c2nonc2NC(C)=O)nc2ccccc21	none
COc1ccc(-c2csc(NC(=O)c3cccc(Oc4ccccc4)c3)n2)c(OC)c1	none
COCCCNC(=O)c1cc(Nc2ccc(OC)c(OC)c2)nc2ccccc12	none
CC1CCCC(NC(=O)C2=CCN(S(=O)(=O)c3ccccc3)CC2)C1C (stereo unspecified)	none
Cc1ccc(Nc2c(-c3c[nH]c4ccccc34)nc3cccc(C)n23)cc1	none
Cc1ccc(-c2nc(-c3c[nH]c4ccccc34)[nH]c2-c2ccc(C)cc2)cc1	CBX7 AlphaScr 0.37
COc1ccc(OC)c(NC(=O)c2c(NCc3ccc(N(C)C)cc3)sc3c2CCCC3)c1	CBX7 AlphaScr 0.48
Cc1cccc(NC(=O)CSc2nnc(CNC(=O)c3c(F)cccc3Cl)o2)c1	none
O=C(O)c1c[nH]c2ccc(S(=O)(=O)N3CCCCC3c3cccnc3)cc2c1=O (stereo unspecified)	CBX7 AlphaScr 0.4
CCCCN(C)S(=O)(=O)c1ccc(C(=O)Nc2nnc(-c3cccs3)o2)cc1	none
COc1ccc(Nc2ncc(C(=O)Nc3cccc(Cl)c3)c3ccccc23)cc1	CBX7 AlphaScr 0.2
O=C(NCc1ccc(F)cc1)c1cc2c(s1)CN(Cc1ccccc1)C2	none
Cc1nc2c(-c3ccc(F)cc3)c(C)nn2c(C)c1CCC(=O)Nc1cccc(F)c1	none
